Data: PubChem BioAssay (NCATS)
Records with an inconclusive call do not appear. Activity calls are given as the source filed them. The call rests on the fitted dose curve; in most records, active means well fitted inhibition curve with a large enough effect; inconclusive means small, poorly fitted or top-dose-only effect; inactive means flat fitted curve, though single readings scatter.

target: Calcium and integrin-binding protein 1 (Homo sapiens) (UniProt Q99828); test: Primary qHTS for Identification of Calcium Integrin Binding Protein 1 (CIB1) Competitor (AID 1508620); conditions: CIB1-GST / FITC-alphaIIb peptide fluorescence polarization; series mostly up to 114 µM; activity change, negative = inhibition: at the top concentration;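 further: GST tagged CIB1 binding a fluorescein labelled alphaIIb integrin peptide tracer; top concentration of the series differs between compounds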
Summary of the method: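 Fluorescence polarization competition: CIB1-GST (1 uM final) preincubated with compound 15 min at room temperature, then FITC-labeled alphaIIb peptide (100 nM final) added for another 15 min. Polarization read at Ex 480/Em 540.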
On the % scale 0 is the no-effect control and ±100 the full control effect.

Sequence of Calcium and integrin-binding protein 1 (Homo sapiens) (Q99828 whole entry, looked up): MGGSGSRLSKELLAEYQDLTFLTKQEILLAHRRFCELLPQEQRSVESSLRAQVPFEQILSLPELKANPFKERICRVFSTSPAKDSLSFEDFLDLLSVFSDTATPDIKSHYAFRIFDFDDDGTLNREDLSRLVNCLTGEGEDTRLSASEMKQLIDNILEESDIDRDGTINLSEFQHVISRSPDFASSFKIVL

| SMILES | activity change, negative = inhibition | Potency |
| --- | --- | --- |
| Cc1ccc(NS(=O)(=O)c2ccc3c(c2)CCCC(=O)N3)cc1C | 1.81% (inactive) | – |
| COC(=O)c1nc(Nc2cc(F)cc(F)c2)nc(NC2CCCC2)n1 | -0.863% (inactive) | – |
| CCn1c2cc(C)sc2c2cnn(Cc3ccccc3F)c(=O)c21 | -2.69% (inactive) | – |
| Cc1ccccc1C(=O)N1CCc2cc(-c3nc(NC(=O)Cc4ccc5ccccc5c4)sc3C)ccc21 | 1.06% (inactive) | – |
| COc1ccc(S(=O)(=O)Nc2ccc(C)c(C)c2)cc1 | -0.199% (inactive) | – |
| Cc1ccccc1-c1nnc(NC(=O)Nc2ccc3ccccc3c2)s1 | 8.35% (inactive) | – |
| Cc1sc(NC(=O)Cc2ccc3c(c2)OCO3)nc1-c1ccc2c(c1)CCN2C(=O)C1CCCCC1 | 3.84% (inactive) | – |
| O=C(Nc1ccc(O)c2ncccc12)c1ccccc1F | -19.4% (inactive) | – |
| Cc1ccnc(C(=S)N2CCN(c3cccc(C(F)(F)F)c3)CC2)c1 | -1.34% (inactive) | – |
| NC(=O)C1CCN(c2nc(-c3ccc(N4CCCCC4)nc3)cs2)CC1 | -14.5% (inactive) | – |
| CC(=O)Nc1sc2c(c1-c1ccco1)CCNC2 | -14.5% (inactive) | – |
| Cc1cc(N[S+](=O)([O-])c2ccc(NC(=O)Cn3c(=O)oc4ccc(Cl)cc43)cc2)no1 | 1.67% (inactive) | – |
| Cc1cnc(-c2ccccc2C2COC2)nc1NCC1CCN(c2cccnc2)CC1 | 15.5% (inactive) | – |
| Nc1nnc(-c2cccc3ccccc23)o1 | 2.82% (inactive) | – |
| O=C(O)c1ccc(O)c2ncc(N3CCCN(CCCc4ccncc4)CC3)cc12 | -7.37% (inactive) | – |
| Cc1cc(-c2nnc3n2CCC3)c(C)n1-c1ccccc1 | 5.46% (inactive) | – |
| C=CCc1cc(F)c(S(=O)(=O)N2CCN(S(=O)(=O)c3ccc4c(c3)OCCO4)CC2)cc1F | 3.05% (inactive) | – |
| O=C(O)c1ccc(O)c2ncc(N3CCCN(CCc4ccncc4)CC3)cc12 | -7.26% (inactive) | – |
| CCOc1ccc(C(C)CNC(=O)c2cc3sccc3n2Cc2ccccc2)cc1OCC (stereo not given) | 8.61% (inactive) | – |
| O=C(O)c1ccc(-c2ccc3ncnc(NCC4CCCO4)c3c2)o1 (stereo not given) | -1.99% (inactive) | – |

| SMILES | activity change, negative = inhibition | Potency |
| --- | --- | --- |
| O=C1Nc2ccccc2C12CC2c1cc(Cl)c(O)c(Cl)c1 (stereo not given) | – | inactive |
| COc1cccc(C2c3c(ncn(-c4ccncc4)c3=N)Oc3ccc4ccccc4c32)c1 (stereo not given) | 5.23% (inactive) | – |
| Cc1cc(C)n2ncc(C(=O)NCc3ccco3)c2n1 | -9.66% (inactive) | – |
| Oc1cccc2cc(CNc3ccccc3F)cnc12 | -11.9% (inactive) | – |
| CCc1nnc2sc(-c3ccc(C)c(NC(=O)c4ccc(-c5cccc(Cl)c5)o4)c3)nn12 | 1.32% (inactive) | – |
| CN(CCC1CCCO1)c1ncnc2ccc(-c3ccc4c(c3)OCO4)cc12 (stereo not given) | -3.23% (inactive) | – |
| Cc1ccc(OCCn2c(CCNC(=O)c3c(F)cccc3F)nc3ccccc32)cc1 | 2.21% (inactive) | – |
| c1nc(NCC2CCCO2)c2ccc(-c3ccc4c(c3)OCO4)cc2n1 (stereo not given) | -7.79% (inactive) | – |
| O=C1Nc2ccccc2/C1=C\c1cc(F)c(O)c(F)c1 | -4.14% (inactive) | – |
| O=C(Nc1nc(Nc2cc(F)cc(F)c2)nc(NC2CCCC2)n1)OCc1ccccc1 | -2.55% (inactive) | – |
| O=C(C1CCN(c2nc(-c3ccc(Br)cc3)cs2)CC1)N1CCOCC1 | 4.07% (inactive) | – |
| CCOC(=O)c1c(-c2ccccc2)no[n+]1[O-] | 1.11% (inactive) | – |
| Cc1sc(NC(=O)Cc2ccc3c(c2)OCO3)nc1-c1ccc2c(c1)CCN2 | 4.34% (inactive) | – |
| CC(C)(C)OC(=O)Cc1nnc(C(C(=O)OCc2ccccc2)c2ccccc2)s1 (stereo not given) | 0.406% (inactive) | – |
| CCCCN(C)C(=O)Cn1nc(-c2ccc(C(C)=O)cc2)ccc1=O | -0.249% (inactive) | – |
| O=[S+]([O-])(Nc1ccc(-c2nc3ccccc3[nH]2)cc1)c1ccc2c(c1)CCO2 | 0.754% (inactive) | – |
| COc1cccc(C2c3c(ncn(-c4ccc(F)cc4)c3=N)Oc3ccc4ccccc4c32)c1 (stereo not given) | 6.17% (inactive) | – |
| O=c1c2ccccc2nc2sc(NCc3ccc(Cc4ccccc4)cc3)nn12 | 2.75% (inactive) | – |
| Cc1ccsc1CN(C)c1ncnc2ccc(-c3oc(-c4ccccc4)nc3C)cc12 | 0.991% (inactive) | – |
| Cc1ccc(CC(=O)Nc2nc(-c3ccc4c(c3)CCN4C(=O)c3ccccc3C)c(C)s2)cc1C | 10.7% (inactive) | – |
